Bioassay records from PubChem.
HTR5A ag: HTR5A agonists in luminescence cell assay, primary screen, counter-screen for OPRM1-OPRD1 heterodimer agonist project, full-deck HTS | 5-hydroxytryptamine receptor 5A (Homo sapiens), P47898 | cell-based | activation, % at 9.3 µM | actives 0.61% (n = 340,000) | AID 504692, 2011; in the data active = activation mostly above about 9.5%, no sharp cut-off; inactive = mostly below about 7.6%
Target sequence (P47898 whole entry, looked up): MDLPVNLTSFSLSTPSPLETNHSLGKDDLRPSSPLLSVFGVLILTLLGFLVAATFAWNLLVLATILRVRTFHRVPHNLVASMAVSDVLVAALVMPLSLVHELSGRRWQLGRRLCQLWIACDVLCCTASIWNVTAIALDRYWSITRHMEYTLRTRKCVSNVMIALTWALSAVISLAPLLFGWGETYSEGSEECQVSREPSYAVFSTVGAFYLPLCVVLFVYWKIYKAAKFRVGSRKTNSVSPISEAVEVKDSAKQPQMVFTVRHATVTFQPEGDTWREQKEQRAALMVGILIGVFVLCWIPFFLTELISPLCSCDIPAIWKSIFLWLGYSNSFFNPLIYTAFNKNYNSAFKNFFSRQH
OPRM1-OPRD1 inv: inverse agonists of MOR-DOR heterodimerization, primary screen, cell-based, luminescence | Mu-type opioid receptor (Homo sapiens) + Delta-type opioid receptor (Homo sapiens), … | actives 0.21% (n = 340,000) | cell-based MOR-DOR heterodimer luminescence, inverse agonism | inhibition, % at 9.3 µM; in the data active = inhibition above about 22%, passing the limit was not always enough
OPRM1-OPRD1 ag: agonists of OPRM1-OPRD1 heterodimerization, primary screen, cell-based, luminescence; Mu-type opioid receptor (Homo sapiens) + Delta-type opioid receptor (Homo sapiens), …; cells; activation, % at 9.3 µM; actives 0.3% (n = 340,000)
HTR5A inv ag: HTR5A inverse agonists in luminescence cell assay, primary screen, counter-screen for OPRM1-OPRD1 heterodimer inverse agonist project, full-deck HTS; inhibition, % at 9.3 µM; HTR5A cell line, inverse agonism; actives 0.083% (n = 340,000); in the data active = inhibition mostly above about 23%, no sharp cut-off; inactive = mostly below about 18%
OPRM1-D1 ag cf: agonists of MOR-DOR heterodimerization, confirmation, cell-based, luminescence | shares compounds with OPRM1-OPRD1 ag | cells, luminescence complementation | activation, % at 9.3 µM | actives 45% (n = 830)
HTR5A ag counter: HTR5A agonists in cells, counter-screen for OPRM1-OPRD1 heterodimer agonist project, cell-based, luminescence; shares compounds with OPRM1-OPRD1 ag; HTR5A agonist counterscreen; activation, % at 9.3 µM; actives 8% (n = 830); AID 504905, 2011; in the data active = activation above about 17%
A number is an active result; i = inactive; nt = not tested or not shown. Compounds with a hit are over-represented: about 1.1% of the library has one in this group of screens. Cut-off read from the data, not from the text of the source, unless noted: active = activation above about 18%; inactive = the rest.

SMILES	HTR5A ag	OPRM1-OPRD1 inv	OPRM1-OPRD1 ag	HTR5A inv ag	OPRM1-D1 ag cf	HTR5A ag counter
CCC1=NC(c2ccc(OC)cc2)N(O)C1(C)C (stereo not drawn)	i	i	i	i	nt	nt
COc1ccc2cc3cc(C(=O)Nc4cc(OC)c(OC)c(OC)c4)oc3nc2c1	i	i	19.5	i	20.6	i
Cc1ccc(-n2cc(CNC(C)c3cnn(C)c3C)c(-c3ccc(F)cc3)n2)cc1 (stereo not drawn)	i	i	221.9	i	33.9	i
CCn1c(-c2ccccc2)c[nH]c1=S	i	i	i	i	nt	nt
O=C(O)CCCCCCCCCCP(=O)(c1ccccc1)c1ccccc1	i	i	i	i	nt	nt
CCOc1ccc(C(=O)C(CCC(CN(C)C)C(=O)c2ccc(OCC)cc2)CN(C)C)cc1 (stereo not drawn)	14	i	29	i	i	i
CC(C)(C)NC(=O)CN1CCCN(C(=O)c2cccc(S(=O)(=O)N3CCc4ccccc43)c2)CC1	i	i	i	i	nt	nt
CC[C@@H](C)[C@@H]1CN([C@@H](CN2CCC[C@H]2CN2C(N)=NC[C@H]2C(C)C)C(C)C)C(=N)N1CCc1ccc(Cl)c(Cl)c1	i	i	205.1	i	72.2	i
Cc1onc(-c2ccc(Cl)cc2)c1-c1ccnc(SCC(=O)Nc2ccc(C(C)C)cc2)n1	i	i	56.2	i	i	i
CN1CCN(c2ccc(NC(=O)c3ccc(-c4cccc([N+](=O)[O-])c4)o3)cc2)CC1	i	i	99.7	i	93.3	i
CC(C)=CC(=O)N1CC[C@@H](N2CCN(c3ccccc3F)CC2)[C@H](O)C1	i	i	i	i	nt	nt
CC1=NN(c2ccccc2)C(=O)/C1=C/C=C/C=C/N(C)C	i	33	i	22	nt	nt
CC(=O)Nc1ccc(/C=N/NC(=O)CNS(=O)(=O)c2ccccc2)cc1	i	i	i	i	nt	nt
COc1cccc(C(=O)Nc2ccc3c(c2)C(=O)c2ccccc2C3=O)c1	i	i	38	i	53	i
CC(=O)c1cccc(NC(=O)Nc2nc(C)cc(C)n2)c1	i	i	i	i	nt	nt
O=C(NCC(c1ccc(F)cc1)N1CCOCC1)c1ccc(-c2ccccc2)cc1 (stereo not drawn)	i	i	20.9	i	i	i
CC(C)N(CC(=O)Nc1ccc(Cl)cc1C(F)(F)F)C(=O)CCl	12	i	i	i	nt	nt
CC(C)=CCN1CCN(CCC2=C(C)CCCC2(C)C)CC1CCO (stereo not drawn)	i	i	24	i	i	i
CC(C)C(C(=O)OCC(=O)c1cccc([N+](=O)[O-])c1)N1C(=O)[C@@H]2[C@H]3CC[C@H](C3)[C@@H]2C1=O (stereo partly drawn)	i	i	i	i	nt	nt
C=CCNC(=O)c1onc(CSc2ccccc2)c1C(=O)NCC=C	i	i	i	i	nt	nt
COc1ccc(CNc2nc(NCc3ccc(OC)c(OC)c3)n(C(=O)c3cccs3)n2)cc1OC	14	i	i	i	nt	nt
CCOC(=O)C1=C(C)N(C)C(=S)NC1c1cccc(Cl)c1Cl (stereo not drawn)	10	i	i	i	nt	nt
COc1ccc(C(CNC(=O)c2cc(SC)ccc2Cl)N(C)C)cc1 (stereo not drawn)	i	i	104.5	i	i	i
CN(C)CCCN(C(=O)c1ccc(S(=O)(=O)N(C)Cc2ccccc2)cc1)c1nc2c(F)cccc2s1	i	i	47	i	108	i
CCCCn1c(N)c(N(CC(C)C)C(=O)CN2C(=O)NC3(CCC(C(C)(C)CC)CC3)C2=O)c(=O)[nH]c1=O (stereo not drawn)	i	i	i	i	nt	nt
SMILES	HTR5A ag	OPRM1-OPRD1 inv	OPRM1-OPRD1 ag	HTR5A inv ag	OPRM1-D1 ag cf	HTR5A ag counter
Oc1cccc(NC(=S)Nc2ccc(SC(F)F)cc2)c1	i	i	32.2	i	i	i
CC(C)N(Cc1ccccc1)C(=O)CN1c2cccc3cccc(c23)S1(=O)=O	i	i	19	i	i	i
CC(C)C(=O)NC(C)C(c1cccs1)N1CCN(c2ccccc2)CC1 (stereo not drawn)	i	i	30.0	i	28.8	i
COc1ccc2c(Cl)c(-c3nnc(SCC(=O)c4ccccc4)n3C)sc2c1	i	i	325.0	i	371.6	i
O=C(COC(=O)CCOc1ccccc1)NCCc1ccccc1	i	i	i	i	nt	nt
O=C(CCS(=O)(=O)c1ccccc1)N1CCOCC1	i	i	i	i	nt	nt
Cn1c(=N)n(CC(=O)c2ccc(Br)cc2)c2ccccc21	i	i	34.0	i	24.9	i
Cc1sc(NC(=O)CSc2nnc(COc3ccccc3)n2C)c(C#N)c1C	i	i	i	i	nt	nt
CCOC(=O)c1c2c(n(-c3ccc(OC)cc3)c1C)C(=O)C(=O)c1ccccc1-2	i	i	20	i	i	i
C=CCN1C(=O)c2ccc(C(=O)NCCc3ccc(F)cc3)cc2C1=O	i	i	i	i	nt	nt
O=C(/C=C/c1ccccc1)NCC(=O)N/N=C/c1cccs1	i	i	i	i	nt	nt
FC(F)Oc1ccc(/C=N/n2c(Cc3ccc(Br)cc3)n[nH]c2=S)cc1	i	i	i	i	nt	nt
CCn1c(/C=C/c2c(C)[nH]c3ccccc23)nc2ccccc2c1=O	i	i	27	i	i	i
COC(=O)C1=C(C)N(Cc2ccccc2)C(=NCc2cccc(C(F)(F)F)c2)N[C@H]1c1cccc(F)c1	i	i	23	i	i	21
O=C(Nc1cccc(OC(=O)c2ccc(Br)o2)c1)c1ccccc1	i	i	i	i	nt	nt
Cc1cc(OC(F)F)ccc1NC(=S)NCCc1ccccc1	i	i	i	i	nt	nt
COC(=O)C1=C(C)N(Cc2ccccc2)C(=NCc2ccc(OC)cc2)N[C@H]1c1cccc(F)c1	i	i	i	i	nt	nt
COc1ccc(CCNC(=O)/C=C\c2ccccc2)cc1OC	i	i	i	i	nt	nt
O=C(c1sc2ccccc2c1Cl)N(Cc1cccs1)C1CCS(=O)(=O)C1 (stereo not drawn)	i	i	161.8	i	i	i
O=C(CNC(=O)c1ccc(Br)o1)Nc1ccc(F)c(S(=O)(=O)N2CCOCC2)c1	i	i	i	i	nt	nt
O=C(Oc1ccccc1C(=S)N1CCOCC1)c1cccc([N+](=O)[O-])c1	i	i	i	i	nt	nt
